The list is not random: actives were taken first. Their share in the collection is about 3.4%.
GPR151 activ – human GPR151 activation; Q8TDV0; activation, % at 11.2 µM; PathHunter beta-arrestin GPR151 cells, luminescence; hit rate 1% among 650,000; in the data active = activation above about 4.9%
TEAD-YAP inh – TEAD-YAP interaction inhibition; hit rate 1.4% among 640,000; HEK-TIYL cells, TEAD-Gal4/YAP UAS-luciferase luminescence; inhibition, % at 9.12 µM; AID 1259422; in the data active = inhibition above about 32%
MITF primary – blocks human microphthalmia-associated transcription factor; O75030; AlphaScreen MITF homodimerization, bead proximity signal; inhibition, % at 2.6 µM; hit rate 0.91% among 650,000; in the data active = inhibition above about 50%
FBW7 activator – activators of human E3 ligase FBW7 | AlphaScreen FBW7–phospho-cyclin E peptide binding, activator screen | AID 1259310 | normalized activity (activation), % at 26.1 µM | hit rate 0.13% among 650,000; in the data active = normalized activity above about 1.9%;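 also: purified mutant Fbw7 with reduced substrate affinity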
MITF inh conf – human MITF inhibition, confirmation; AlphaScreen MITF homodimerization, biotin/His-MITF beads; shares compounds with MITF primary; hit rate 16% among 4,700; inhibition, % at 2.6 µM; AID 1259372;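 active = inhibition above a cutoff derived from the DMSO control wells, cut at about 28% in these data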;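 also: inhibitors lower the bead chemiluminescence by keeping MITF from dimerizing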
AS interf DR – counter-screen: compounds optically interfering with AlphaScreen; shares compounds with MITF primary; AlphaScreen optical interference counterscreen, cell-free; IC50, µM; hit rate 6% among 480; call rule not given here
AlphaScreen intf2 – AlphaScreen optical interference, counter-screen; shares compounds with MITF primary; LysRS AlphaScreen counterscreen, signal interference, triplicate; inhibition, % at 2.6 µM; hit rate 7.6% among 4,700; AID 1259376;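 active = inhibition above a cutoff derived from the DMSO control wells, cut at about 30% in these data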
Numbers stand for hits.

Screening O=C(NCCN1CCOCC1)c1cccc(-n2ncc3cc(Nc4ccccc4Cl)ccc32)c1 returned GPR151 activ inactive, TEAD-YAP inh inactive, MITF primary inactive and FBW7 activator inactive.
For O=C(CCCc1ccccc1)Nc1cc([N+](=O)[O-])ccc1F the results were GPR151 activ inactive, TEAD-YAP inh inactive, MITF primary inactive and FBW7 activator inactive.
For NS(=O)(=O)c1ccc(N=Cc2ccc[nH]2)cc1 the results were GPR151 activ inactive, TEAD-YAP inh inactive, MITF primary inactive and FBW7 activator inactive.
For CCS(=O)(=O)N1CCN(Cc2c[nH]c3ccccc23)CC1 the results were GPR151 activ inactive, TEAD-YAP inh inactive, MITF primary 50.6, FBW7 activator inactive, MITF inh conf inactive and AlphaScreen intf2 inactive.
`Cc1ccc(C(C)C)c(OCC#CCN2CCOCC2)c1` gave GPR151 activ inactive, TEAD-YAP inh inactive, MITF primary 55, FBW7 activator inactive, MITF inh conf inactive and AlphaScreen intf2 inactive.
Cc1ccc(-c2csc(NC(=O)c3cc(Cl)cc(Cl)c3)n2)c(C)c1 was read as GPR151 activ inactive, TEAD-YAP inh inactive, MITF primary 75, FBW7 activator inactive, MITF inh conf inactive and AlphaScreen intf2 inactive.
For COc1ccc(CCNC(=O)c2ccc3nc(N4CCN(Cc5ccc6c(c5)OCO6)CC4)sc3c2)cc1 the results were GPR151 activ inactive, TEAD-YAP inh inactive, MITF primary inactive and FBW7 activator inactive.
CC(C)N(C(=O)Cn1nnc2c(cnn2-c2ccccc2)c1=O)C(C)C was read as GPR151 activ inactive, TEAD-YAP inh inactive, MITF primary inactive and FBW7 activator inactive.
Screening O=C(/C=C/c1ccc(Cl)cc1)N1CCN(Cc2ccc3c(c2)OCO3)CC1 returned GPR151 activ inactive, TEAD-YAP inh inactive, MITF primary inactive and FBW7 activator inactive.
Oc1ccc(CNc2cccc(Br)c2)c2cccnc12 was read as GPR151 activ inactive, TEAD-YAP inh inactive, MITF primary inactive and FBW7 activator inactive.
`COc1cc(N)ccc1NC(=O)CSc1ncnc2sc3c(c12)CCCC3` gave GPR151 activ inactive, TEAD-YAP inh inactive, MITF primary 78.6, FBW7 activator inactive, MITF inh conf inactive and AlphaScreen intf2 inactive.
For N#Cc1ccsc1NC(=O)CNCC1CCCO1 (configuration not stated) the results were GPR151 activ inactive, TEAD-YAP inh inactive, MITF primary 60, FBW7 activator inactive, MITF inh conf inactive and AlphaScreen intf2 inactive.
For Cc1ccc(-c2noc(C3CCN(S(=O)(=O)c4ccc5c(c4)OCCO5)CC3)n2)o1 the results were GPR151 activ inactive, TEAD-YAP inh inactive, MITF primary 63, FBW7 activator inactive, MITF inh conf inactive and AlphaScreen intf2 inactive.
COc1ccc(/C=N/NC(=O)c2ccc(=O)n(C)c2)cc1 was read as GPR151 activ inactive, TEAD-YAP inh inactive, MITF primary inactive and FBW7 activator inactive.
`O=C(CNCCN1CCCCC1)Nc1ccc(N2CCCCCC2)cc1` gave GPR151 activ inactive, TEAD-YAP inh inactive, MITF primary 91, FBW7 activator inactive, MITF inh conf inactive and AlphaScreen intf2 34.
`COc1ccc(-c2nc(CNS(=O)(=O)c3ccc(OC)c(OC)c3)cs2)cc1` gave GPR151 activ inactive, TEAD-YAP inh inactive, MITF primary inactive and FBW7 activator inactive.
Screening COc1cc(C(=O)COC(=O)CCc2nc3ccccc3s2)cc(OC)c1OC returned GPR151 activ inactive, TEAD-YAP inh inactive, MITF primary inactive and FBW7 activator inactive.
Screening COc1ccc2[nH]cc(C(=O)N3CCC(C)CC3)c(=O)c2c1 returned GPR151 activ inactive, TEAD-YAP inh inactive, MITF primary inactive and FBW7 activator inactive.
Screening CCn1c2ccccc2c2cc(CN3CCN(Cc4ccccc4[N+](=O)[O-])CC3)ccc21 returned GPR151 activ inactive, TEAD-YAP inh inactive, MITF primary 65, FBW7 activator inactive, MITF inh conf inactive and AlphaScreen intf2 inactive.
